From PubChem BioAssay (NCATS)
Inconclusive results are not listed. Active and inactive are the calls of the source. The call rests on the fitted dose curve; in most records, active means well fitted curve in the direction sought with a large enough effect; inconclusive means small, poorly fitted or top-dose-only effect, or another doubt; inactive means no such curve, though single readings can be large; an effect the other way counts as inactive or inconclusive.

Key:
[1] = Quantitative High-Throughput drug screen in 47 multiple myeloma cell lines against the NCATS MIPE library collection: AMO1_DSMZ cell viability assay (AID 1918927; further: nearly all actives have a fitted effect of over 30% in size)
Procedure, shortened: (§1)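 qHTS of the MIPE 4.0 collection: 500 myeloma cells/well, 48 h drug exposure at 37C in 5% CO2, then CellTiter-Glo for 5 min at room temperature before luminescence reading.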

[2] = Quantitative High-Throughput drug screen in 47 multiple myeloma cell lines against the NCATS MIPE library collection: ARP1_JJKsccF8 cell viability assay (AID 1918928; further: nearly all actives have a fitted effect of over 40% in size)
Procedure, shortened: (§2)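 Cell viability inhibition in this qHTS is measured via ATP content (CellTiter-Glo) after 48 h drug exposure at 37 °C. Wells hold 500 cells; DMSO-treated wells define 100% and medium-only wells 0%.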

[3] = Quantitative High-Throughput drug screen in 47 multiple myeloma cell lines against the NCATS MIPE library collection: ARD_JJKsccE7 cell viability assay (AID 1918929)
Procedure, shortened: as §1

[4] = Quantitative High-Throughput drug screen in 47 multiple myeloma cell lines against the NCATS MIPE library collection: Karpas620_DSMZ cell viability assay (AID 1918959); further: nearly all actives have a fitted effect of over 30% in size
Procedure, shortened: (§3)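 Myeloma cells (500 per well) were exposed to MIPE 4.0 compounds by pin transfer and incubated 48 hours at 37C, 5% CO2. Viability was read as ATP by CellTiter-Glo luminescence, normalised to DMSO (100%) and media-only (0%) wells.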

[5] = Quantitative High-Throughput drug screen in 47 multiple myeloma cell lines against the NCATS MIPE library collection: KMM1_JCRB cell viability assay (AID 1918960); further: nearly all actives have a fitted effect of over 30% in size
Procedure, shortened: as §2

[6] = Quantitative High-Throughput drug screen in 47 multiple myeloma cell lines against the NCATS MIPE library collection: Karpas417_ECACC cell viability assay (AID 1918961); settings: Karpas417 myeloma viability, CellTiter-Glo ATP luminescence, 48 h; viability (% of DMSO): at 45.8 µM (top of the series)
Procedure, shortened: (§4)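 CellTiter-Glo ATP luminescence gave viability after 48 h compound treatment at 37C of 500 multiple myeloma cells per well. Normalisation used DMSO-only wells as 100% and media-only wells as 0% viability; primary qHTS of approved and investigational drugs.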

[7] = Quantitative High-Throughput drug screen in 47 multiple myeloma cell lines against the NCATS MIPE library collection: JIM3_ECACC cell viability assay (AID 1918963; further: nearly all actives have a fitted effect of over 35% in size)
Procedure, shortened: as §3

[8] = Quantitative High-Throughput drug screen in 47 multiple myeloma cell lines against the NCATS MIPE library collection: INA6_PLB cell viability assay (AID 1918965; further: nearly all actives have a fitted effect of over 55% in size)
Procedure, shortened: as §4

[9] = Quantitative High-Throughput drug screen in 47 multiple myeloma cell lines against the NCATS MIPE library collection: H1112_PLB cell viability assay (AID 1918967; further: nearly all actives have a fitted effect of over 30% in size)
Procedure, shortened: as §1

[10] = Quantitative High-Throughput drug screen in 47 multiple myeloma cell lines against the NCATS MIPE library collection: KMS27_JCRB cell viability assay (AID 1918970); further: nearly all actives have a fitted effect of over 30% in size
Procedure, shortened: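 CellTiter-Glo luminescence after 48 h drug exposure at 37 °C; 500 cells/well, 1536-well format, pin-tool compound addition; DMSO = 100%, media-only = 0% viability.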

[11] = Quantitative High-Throughput drug screen in 47 multiple myeloma cell lines against the NCATS MIPE library collection: KMS12BM_JCRB cell viability assay (AID 1918971); further: nearly all actives have a fitted effect of over 35% in size
Procedure, shortened: (§5)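 Luminescent ATP measurement with CellTiter-Glo gives viability, scaled between DMSO-only wells (100%) and media-only wells (0%). Cells, 500 per well, faced library compounds for 48 hours at 37C.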

[12] = Quantitative High-Throughput drug screen in 47 multiple myeloma cell lines against the NCATS MIPE library collection: KMS12PE_JCRB cell viability assay (AID 1918972); further: nearly all actives have a fitted effect of over 30% in size
Procedure, shortened: as §4

[13] = Quantitative High-Throughput drug screen in 47 multiple myeloma cell lines against the NCATS MIPE library collection: KMS26_JCRB cell viability assay (AID 1918975); further: nearly all actives have a fitted effect of over 45% in size
Procedure, shortened: as §5

[14] = Quantitative High-Throughput drug screen in 47 multiple myeloma cell lines against the NCATS MIPE library collection: KHM11_PLB cell viability assay (AID 1918962); further: nearly all actives have a fitted effect of over 35% in size
Procedure, shortened: as §3

[15] = Quantitative High-Throughput drug screen in 47 multiple myeloma cell lines against the NCATS MIPE library collection: JIM1_ECACC cell viability assay (AID 1918964)
Procedure, shortened: as §1

[16] = Quantitative High-Throughput drug screen in 47 multiple myeloma cell lines against the NCATS MIPE library collection: JJN3_DSMZ cell viability assay (AID 1918966; further: nearly all actives have a fitted effect of over 50% in size)
Procedure, shortened: as §1

[17] = Quantitative High-Throughput drug screen in 47 multiple myeloma cell lines against the NCATS MIPE library collection: Karpas25_ECACC cell viability assay (AID 1918968; further: nearly all actives have a fitted effect of over 35% in size)
Procedure, shortened: as §1

[18] = Quantitative High-Throughput drug screen in 47 multiple myeloma cell lines against the NCATS MIPE library collection: KMS20_JCRB cell viability assay (AID 1918973); further: nearly all actives have a fitted effect of over 45% in size
Procedure, shortened: as §1

[19] = Quantitative High-Throughput drug screen in 47 multiple myeloma cell lines against the NCATS MIPE library collection: MMM1_PLB cell viability assay (AID 1918976); further: nearly all actives have a fitted effect of over 35% in size
Procedure, shortened: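 ATP-based CellTiter-Glo luminescence after 48 h drug exposure (37 °C, 5% CO2) of 500 myeloma cells per well. DMSO-only wells set 100% viability, media-only wells 0%; MIPE 4.0 library added by pin tool.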

[20] = Quantitative High-Throughput drug screen in 47 multiple myeloma cell lines against the NCATS MIPE library collection: KMS21BM_JCRB cell viability assay (AID 1918974); settings: ATP luminescence, 48 h; viability: at 45.8 µM (top of the series) unless noted
Procedure, shortened: as §1
Potency means the concentration at half of the fitted maximal effect.

CN(C)c1cc(NC(=O)CNC(C)(C)C)c(O)c2c1C[C@@H]1C[C@H]3[C@H](N(C)C)C(=O)C(C(N)=O)=C(O)[C@@]3(O)C(=O)C1=C2O
inactive: Potency [1] | Potency [2] | Potency [3] | Potency [4] | Potency [5] | Potency [6] | Potency [7] | Potency [8] | Potency [9] | Potency [10] | Potency [11] | Potency [12] | Potency [13]

COc1cc2ncnc(Nc3ccc(F)c(Cl)c3)c2cc1OCCCN1CCOCC1
active: Potency [1] 4.81 µM | Potency [2] 48.1 µM | Potency [3] 12.1 µM | Potency [4] 6.79 µM | Potency [5] 8.55 µM | Potency [6] 3.4 µM | Potency [14] 3.4 µM | Potency [7] 13.6 µM | Potency [15] 5.4 µM | Potency [8] 5.4 µM | Potency [16] 42.9 µM | Potency [9] 1.52 µM | Potency [17] 6.05 µM | Potency [10] 13.6 µM | Potency [11] 34 µM | Potency [12] 3.03 µM | Potency [18] 3.4 µM | Potency [13] 38.2 µM | Potency [19] 54 µM

C=C1C(=O)OC2C=C(C)CCC=C(C)CCC12 (centres undefined)
active: Potency [1] 18.7 µM | Potency [2] 20.9 µM | Potency [3] 23.5 µM | Potency [4] 14.8 µM | Potency [5] 16.6 µM | Potency [15] 14.8 µM | Potency [8] 16.6 µM | Potency [16] 16.6 µM | Potency [9] 20.9 µM | Potency [17] 20.9 µM | Potency [10] 20.9 µM | Potency [11] 20.9 µM | Potency [12] 20.9 µM | Potency [20] 26.4 µM
inactive: Potency [14]

CC(C)(Cc1ccc2ccccc2c1)NC[C@@H](O)COc1cccc(Cl)c1C#N
inactive: Potency [1] | Potency [2] | Potency [3] | Potency [5] | Potency [7] | Potency [8] | Potency [9] | Potency [10] | Potency [11] | Potency [12]
active: Potency [16] 5.9 µM

CNC1CCC(N(Cc2cccc(-c3ccncc3)c2)C(=O)c2sc3c(F)ccc(F)c3c2Cl)CC1 (centres undefined)
active: Potency [1] 23.5 µM | Potency [2] 16.6 µM | Potency [3] 29.6 µM | Potency [4] 16.6 µM | Potency [5] 18.7 µM | Potency [14] 0.469 µM | Potency [7] 16.6 µM | Potency [15] 14.8 µM | Potency [9] 18.7 µM | Potency [17] 11.8 µM | Potency [10] 18.7 µM | Potency [12] 10.5 µM | Potency [18] 1.48 µM | Potency [13] 16.6 µM

Nc1ncnc2c1nc(Cl)n2[C@@H]1O[C@H](CO)[C@@H](O)[C@@H]1O
active: Potency [1] 2.35 µM | Potency [2] 13.2 µM | Potency [3] 14.8 µM | Potency [4] 14.8 µM | Potency [15] 16.6 µM | Potency [8] 2.09 µM | Potency [16] 16.6 µM | Potency [9] 18.7 µM | Potency [17] 7.43 µM | Potency [10] 20.9 µM | Potency [11] 23.5 µM | Potency [12] 14.8 µM | Potency [18] 4.69 µM | Potency [13] 20.9 µM | Potency [19] 18.7 µM

NC1CCC(Nc2nc(Nc3ccc(C(=O)N4CCCCC4)cc3)c3ncn(-c4cccc(F)c4)c3n2)CC1 (centres undefined)
inactive: Potency [1] | Potency [2] | Potency [3] | Potency [4] | Potency [5] | Potency [6] | Potency [7] | Potency [9] | Potency [17] | Potency [11] | Potency [12] | Potency [20]

Nc1ncnc2c1ncn2[C@@H]1O[C@@H](CO)[C@H](O)[C@H]1O
inactive: Potency [1] | Potency [2] | Potency [3] | Potency [4] | Potency [6] | Potency [7] | Potency [15] | Potency [8] | Potency [9] | Potency [17] | Potency [10] | Potency [11] | Potency [12]

CC(C)C(=O)Oc1ccc(CO)cc1[C@H](CCN(C(C)C)C(C)C)c1ccccc1
active: Potency [11] 14.8 µM
inactive: Potency [1] | Potency [2] | Potency [3] | Potency [4] | Potency [5] | Potency [6] | Potency [7] | Potency [15] | Potency [9] | Potency [17] | Potency [10] | Potency [12] | Potency [20]

CCOc1ccc(Nc2nc(-c3c(C)nc4ccccn34)cs2)cc1
inactive: Potency [7] | Potency [18]
active: Potency [1] 0.001 µM | Potency [2] 0.003 µM | Potency [3] 0.001 µM | Potency [4] 0.0015 µM | Potency [5] 0.001 µM | Potency [14] 0.0743 µM | Potency [16] 5.26 µM | Potency [11] 0.0066 µM | Potency [12] 0.003 µM | Potency [13] 0.332 µM

N#C[C@H]1C[C@H]2C[C@@H]2N1C(=O)[C@@H](N)C12CC3CC(CC(O)(C3)C1)C2
active: Potency [2] 3.72 µM
inactive: Potency [1] | Potency [3] | Potency [5] | Potency [7] | Potency [15] | Potency [10] | Potency [12]

O=C(O)c1ccc(-c2c[nH]c3ncc(-c4ccccc4)cc23)cc1C1CCCC1
inactive: Potency [2] | Potency [4] | Potency [5] | Potency [12] | Potency [13]
active: Potency [1] 2.96 µM | Potency [3] 0.935 µM | viability [20] 272%

CC#CCn1c(N2CCC[C@@H](N)C2)nc2c1c(=O)n(Cc1nc(C)c3ccccc3n1)c(=O)n2C
inactive: Potency [1] | Potency [3] | Potency [4] | Potency [5] | Potency [14] | Potency [10] | Potency [12]
active: Potency [2] 2.96 µM | Potency [16] 3.72 µM | Potency [17] 14.8 µM
